# Compounds with a hit are over-represented: about 19% of the library has one in this group of screens.
# HT1080 IDH1KD tx: kills HT-1080 cells with IDH1 knockdown | Potency, µM (titrated, usually from 46.1 µM), for inactives: at the highest dose activity, negative = toxicity, hits mostly cytotoxic | AID 686971 | 360,000 compounds, 2% hits | HT-1080 IDH1 knockdown viability, ATP luminescence, 48 h;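 also: potency is read from the fitted curve at half-maximal effect; 0% = DMSO wells and -100% = cell-free medium wells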
#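 CellTiter-Glo luminescence after 48 h compound exposure at 37 degrees C of IDH1-knockdown HT-1080 cells in 5% FBS RPMI. %Activity scaled between DMSO wells and cell-free media wells, with curves fitted and assigned curve classes.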
# IL-1B inflam inh: blocks inflammasome-driven IL-1 beta release | activity change, % at 57.5 µM | THP-1 LPS/ATP IL-1B secretion, AlphaLISA, 16 h; active compounds read low | 360,000 compounds, 4.7% hits; in the data active = activity change below about -50%; inconclusive = mostly about -30% to -49%
#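 Secreted IL-1B measured by AlphaLISA bead assay after 16 h compound exposure of THP-1 cells; compounds (final up to 57.5 uM) added 1 h before LPS (250 ng/mL) and ATP (1.25 mM) stimulation; lower signal means less secretion.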
# HT1080NT lethal: kills 2HG-producing HT-1080-NT fibrosarcoma cells; HT-1080-NT fibrosarcoma viability, CellTiter-Glo ATP luminescence, 48 h; Potency, µM (titrated, usually from 46.1 µM), for the others: at the top dose activity, negative = less viability, usual class: cytotoxic; 360,000 compounds, 1.6% hits; AID 686970;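 also: NT is the 2HG producing partner of a matched IDH1 knockdown line; potency is read from the fitted curve at half-maximal effect; 0% = DMSO-treated cells and -100% = media-only wells without cells; nearly all actives have a fitted effect of over 55% in size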
#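 Compounds were tested in concentration-response format on HT-1080-NT cells for 48 hours at 37 degrees C. Cell viability came from CellTiter-Glo luminescence; curves were classified by r2, response magnitude and activity.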
# TDP1 cell CPT: DT40-hTDP1 cell growth loss with CPT | chicken DT40 Tdp1-/-;hTDP1 cells + 20 nM CPT, ATP luminescence, 48 h | Potency, µM (highest dose often 46.2 µM), for the others: top-dose activity change, negative = growth inhibition, hits mostly inhibitors | 420,000 compounds, 12% hits | AID 686979; also: potency is read from the fitted curve at half-maximal effect; nearly all actives have a fitted effect of over 55% in size
#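 Cell growth measured by CellTiter-Glo luminescence after a minimum 48 h, 37 C compound exposure with 20 nM CPT in Tdp1-knockout DT40 cells stably expressing hTDP1, seeded 400/well; qHTS titration format.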
# TDP1 cell noCPT: qHTS for Inhibitors of human tyrosyl-DNA phosphodiesterase 1 (TDP1): qHTS in cells in absence of CPT | DT40 Tdp1-/- hTDP1 cells, no CPT, ATP luminescence, 48 h | Potency, µM (highest dose often 46.2 µM), for the others: at the highest dose activity change, negative = growth inhibition, actives largely listed as inhibitors | 420,000 compounds, 15% hits | AID 686978, 2013; also: potency is read from the fitted curve at half-maximal effect; nearly all actives have a fitted effect of over 55% in size
#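 Cells were dispensed at 400 per well, compounds added by pin tool, plates incubated ≥48 hr at 37 °C, then CellTiter-Glo added for 30 min at room temperature before luminescence reading. Line: DT40 Tdp1-/- complemented with hTDP1; camptothecin omitted.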
# Numbers without * were called inactive; ? = inconclusive; nt = no result given; [ ] = dose if it differs, or a comment. Unless noted, calls follow the shape of the dose curve; as a rule, active = well fitted curve in the direction sought with a large enough effect; inconclusive = small, poorly fitted or top-dose-only effect, or another doubt; inactive = no such curve, though single readings can be large; an effect the other way counts as inactive or inconclusive. Unless noted, % is scaled to controls: 0 for no effect and ±100 for the full control effect.
SMILES,HT1080 IDH1KD tx,IL-1B inflam inh,HT1080NT lethal,TDP1 cell CPT,TDP1 cell noCPT
CCOc1ccccc1CNC(=O)Cn1cc2c(n1)-c1c(oc(C(=O)N3CCCC3)c1C)CC2,nt,nt,nt,13µM*,13µM*
CC(C)CN(C(=O)COC(=O)c1cnc(Cl)c(Cl)c1)c1c(N)n(Cc2ccccc2)c(=O)[nH]c1=O,-5.9%,-96.4*,-1.9%,-23.6%,-10.4%
COC(=O)c1ccccc1NC(=O)c1cc2cc(C)ccc2n1C,nt,nt,nt,6.51µM*,5.8µM*
CC(C)(CN1CCN(Cc2ccccc2)CC1)NS(=O)(=O)c1ccccc1,-5.8%,-9.9,-12.9%,?,?
Cc1ccc(Cl)cc1NC(=O)c1ccccc1OCC(=O)Nc1ccc(Cl)cc1,-6.2%,4.1,?,?,5.8µM*
CCc1ccc2nc(N(CCCN(C)C)C(=O)c3ccc(S(=O)(=O)N(C)C4CCCCC4)cc3)sc2c1,23.1µM*,-60.9*,?,16.4µM*,?
CS(=O)(=O)N(Cc1ccco1)CC(O)Cn1c2ccccc2c2ccccc21 (configuration not stated),-11.0%,-21.8,-2.9%,-17.4%,-23.8%
CC(=O)c1ccc(NC(=S)NCc2cccnc2)cc1,?,23.2,9.8%,-23.1%,-1.5%
C=CCSc1nnc(CNC(=O)c2ccc(Cl)cc2)n1CC,3.8%,-69.2*,-2.4%,10.0%,4.0%
S=C(NCC1CCCO1)N1CCN(c2nc(-c3ccccc3)cs2)CC1 (configuration not stated),-28.9%,-57.9*,-14.8%,?,?
Cc1c(C(=O)N2CCC2)oc2c(F)cccc12,8.7%,13.0,-1.5%,-3.6%,-8.6%
CC1CCN(c2ncnc3c2cnn3Cc2ccc(Cl)cc2)CC1,-16.3%,-0.2,-12.7%,18.4µM*,18.4µM*
COCCNc1nc(NCc2cccc(Cl)c2)c2cnn(C)c2n1,nt,nt,nt,?,14.6µM*
O=c1ccn(C2OC(COP(=O)(O)OP(=O)(O)OP(=O)(O)O)C(O)C2O)c(=O)[nH]1 (configuration not stated),nt,nt,nt,-8.6%,-10.3%
CCOc1ccc(CO/N=C/c2c(C)[nH]c(=O)[nH]c2=O)cc1,9.6%,-25.8,6.6%,-2.7%,0.9%
Cc1cccc(C(=S)N2CCOCC2)n1,6.1%,-14.3,9.5%,13.5%,1.9%
Cc1ccccc1CN1C(=O)C2(c3ccccc31)N(c1ccccc1)C(=O)CS2(=O)=O (configuration not stated),nt,nt,nt,-21.5%,-15.6%
COc1ccc(C2=NOC(Cn3nc(-c4ccccc4)cc3C(=O)NCc3cccs3)C2)cc1 (configuration not stated),-1.7%,-1.4,-4.3%,?,9.2µM*
COc1ccc(OCC(O)CNCCOc2ccccc2OC)c(C(C)(C)C)c1 (configuration not stated),-13.4%,-72.6*,-28.0%,10.3µM*,9.2µM*
O=C(O)c1ccccc1C(=O)Nc1ccc(-n2ccc(C(F)(F)F)n2)cc1,1.7%,5.7,8.2%,-0.3%,-10.7%
COc1ccc(N(C(=O)c2ccncc2)S(=O)(=O)c2ccc3c4c(cccc24)C(=O)N3C)cc1,-10.8%,-13.5,-16.3%,18.4µM*,?
CN(C)C(=O)c1cccc(-c2cc(NC=O)c3ncc(-c4ccc(F)cc4)n3c2)c1,?,82.4,?,?,16.4µM*
COc1ccc(Cn2c(C)cc3c(c2=O)C(c2cccs2)C(C#N)=C(N)O3)cc1OC (configuration not stated),-17.0%,5.7,-0.7%,-11.3%,-6.6%
O=C1C(c2ccc(F)cc2)N(CCc2ccc(Cl)cc2)C(=O)CN1C1CCCCC1 (configuration not stated),nt,nt,nt,16.4µM*,20.6µM*
CC(C)(C)c1nnc(NC(=O)CCS(=O)(=O)Cc2ccccc2)s1,?,-1.6,-27.0%,9.2µM*,11.6µM*
SMILES,HT1080 IDH1KD tx,IL-1B inflam inh,HT1080NT lethal,TDP1 cell CPT,TDP1 cell noCPT
CSc1ccccc1OCc1cc(C(=O)NCCN2CCCc3ccccc32)no1,11.6µM*,-9.6,-24.5%,?,14.6µM*
CCn1cc(C(=O)O)c(=O)c2cnc(N3CCN(C(=S)Nc4ccccc4C(F)(F)F)CC3)nc21,15.1%,-10.5,1.8%,-29.8%,29.1µM*
Cc1ccc2nc(-c3ccc(SCC(=O)Nc4nnc(C)s4)nc3)[nH]c2c1,9.2µM*,-95.1*,20.6µM*,?,14.6µM*
Cc1[nH]c2ccccc2c1/C=C/c1nc2ccccc2c(=O)[nH]1,16.4µM*,-103.4*,?,?,10.3µM*
CC(C)c1nc2sc3c(NCc4ccco4)ncnc3c2c2c1COC(C)(C)C2,?,?,-25.8%,18.4µM*,23.1µM*
O=C1CCN(Cc2ccccc2)CCN1[C@H](CO)Cc1ccccc1,7.1%,11.9,-0.6%,-2.6%,-11.8%
OC(CSc1ccccc1)CN1CCN(c2ccc(Cl)cc2)CC1 (configuration not stated),1.5%,?,-9.5%,?,20.6µM*
O=C(c1ccc(C#CC2(O)CCCCC2)cc1)N1CCN(C(c2ccccc2)c2ccccc2)CC1,-14.5%[9.24 µM],-58.0*,?,?,?
Cc1cccc(NC(=O)c2ccc3nc(N4CCOCC4)sc3c2)c1C,1.9%,-14.1,-1.6%,?,?
Cc1ccc(CNc2ncnc3sc(C(=O)N4CCC(N5CCCC(O)C5)CC4)c(C)c23)o1 (configuration not stated),nt,nt,nt,2.2%[9.04 µM],2.5%
Cc1c(C(=O)N/N=C/c2cccnc2)sc(N)c1C#N,-6.4%,-62.8*,0.6%,-18.4%,-26.1%
O=C(CNC(=O)Cc1ccccc1)NCc1cccc(C(F)(F)F)c1,2.3%,5.2,4.6%,12.1%,-14.9%
COCCNC(=O)/C(C#N)=C1\N=C(NC(=O)c2ccco2)c2ccccc21,8.3%,?,15.1%,?,?
S=C1NCCNC(=S)NCCOCCOCCOCCN1,5.1%,-14.9,2.8%,18.7%,5.1%
CCCNc1nc(NCc2ccccc2OC)c2cnn(C)c2n1,nt,nt,nt,14.6µM*,13µM*
CCC(C(=O)NCCCN1CCCCCC1)n1nc(C)c2sc3ccccc3c2c1=O (configuration not stated),-4.4%,0.0,-2.5%,-1.2%,26.4%
Cc1cccc(C(=O)Nc2nc(-c3ccc(Br)cc3)ns2)c1,nt,nt,nt,-29.2%,?

# Screening data: PubChem BioAssay, National Center for Advancing Translational Sciences (NCATS)
